Compounds with a hit are over-represented: about 12% of the library has one in this group of screens.
HP1b chromo inh – HTS for Inhibitors of HP1-beta Chromodomain Interactions with Methylated Histone Tails | actives 0.56% (n = 390,000) | Potency, µM (top dose mostly 114 µM), actives largely listed as inhibitors | Chromobox protein homolog 1 (Homo sapiens), P83916 | AlphaScreen HP1-beta / biotin-H3K9me3 peptide binding; further: nearly all actives have a fitted effect of over 70% in size
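HP1-beta protein (50 nM final) preincubated 30 min at room temperature with biotinylated H3(1-18)K9me3 peptide (50 nM) in PBS pH 7.4, 0.01% Tween-20, then compound added for 30 min. AlphaScreen streptavidin donor/nickel chelate acceptor beads (10 ug/mL final), 30 min dark, luminescence read.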
BAZ2B inh – qHTS Assay for Inhibitors of BAZ2B. Bromodomain adjacent to zinc finger domain protein 2B (Homo sapiens), Q9UIF8. AlphaScreen BAZ2B-H3K14Ac peptide displacement. Potency, µM (top dose mostly 114 µM), actives largely listed as inhibitors. actives 4.4% (n = 360,000). AID 504333, 2011; further: nearly all actives have a fitted effect of over 60% in size
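Compounds, titrated to a top concentration of 110 uM, were incubated 30 min at room temperature with preformed BAZ2B/acetyl-K14 H3 peptide complex (50 nM each). Proximity signal was measured by AlphaScreen after 20 min with beads.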
Sfp inh – qHTS Assay for Inhibitors of Bacillus subtilis Sfp phosphopantetheinyl transferase (PPTase) | Potency, µM, usual class: inhibitors | actives 3.5% (n = 310,000) | Biochemical Sfp PPTase activity, qHTS;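 further: the enzyme is Sfp with the accession as filed and its product quenches rhodamine fluorescence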
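With Hepes-Na pH 7.6 buffer containing 10 mM MgCl2, Sfp (15 nM) modified BHQ-2-YbbR (12.5 uM) using rhodamine-CoA (5 uM). Two reads 30 minutes apart at 525/598 nm yielded each well's rate.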
G9a inh – qHTS Assay for Inhibitors of Histone Lysine Methyltransferase G9a; actives 8.8% (n = 350,000); G9a H3K9 monomethylation, AlphaScreen, 2 h; Histone-lysine N-methyltransferase EHMT2 (Homo sapiens), Q96KQ7; Potency, µM (highest dose often 102 µM), most hits filed as inhibitors; further: nearly all actives have a fitted effect of over 75% in size
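Readings reflect AlphaScreen signal from monomethyl-H3K9 antibody detection. HMT at 20 nM; substrate b-H3K9 500 nM; cofactor SAM 20 uM; 2 h RT reaction; compounds tested as titrations in qHTS with 15 min preincubation.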
JMJD2A Tudor – qHTS Assay for Inhibitors of JMJD2A-Tudor Domain | Lysine-specific demethylase 4A (Homo sapiens), O75164 | AlphaScreen JMJD2A-Tudor / H3K4me3 peptide binding | Potency, µM (top dose mostly 114 µM), most hits filed as inhibitors | actives 4.4% (n = 390,000) | AID 504339, 2011; further: nearly all actives have a fitted effect of over 50% in size
L3MBTL1 inh – qHTS Assay for the Inhibitors of L3MBTL1; Lethal(3)malignant brain tumor-like protein 1 (Homo sapiens), Q9Y468; actives 0.66% (n = 230,000); AlphaScreen L3MBTL1–H3K9me1 peptide binding; AID 485360, 2010; Potency, µM (highest dose often 57.1 µM), most hits filed as inhibitors; further: nearly all actives have a fitted effect of over 60% in size
Target sequence (Q9Y468 whole entry, looked up): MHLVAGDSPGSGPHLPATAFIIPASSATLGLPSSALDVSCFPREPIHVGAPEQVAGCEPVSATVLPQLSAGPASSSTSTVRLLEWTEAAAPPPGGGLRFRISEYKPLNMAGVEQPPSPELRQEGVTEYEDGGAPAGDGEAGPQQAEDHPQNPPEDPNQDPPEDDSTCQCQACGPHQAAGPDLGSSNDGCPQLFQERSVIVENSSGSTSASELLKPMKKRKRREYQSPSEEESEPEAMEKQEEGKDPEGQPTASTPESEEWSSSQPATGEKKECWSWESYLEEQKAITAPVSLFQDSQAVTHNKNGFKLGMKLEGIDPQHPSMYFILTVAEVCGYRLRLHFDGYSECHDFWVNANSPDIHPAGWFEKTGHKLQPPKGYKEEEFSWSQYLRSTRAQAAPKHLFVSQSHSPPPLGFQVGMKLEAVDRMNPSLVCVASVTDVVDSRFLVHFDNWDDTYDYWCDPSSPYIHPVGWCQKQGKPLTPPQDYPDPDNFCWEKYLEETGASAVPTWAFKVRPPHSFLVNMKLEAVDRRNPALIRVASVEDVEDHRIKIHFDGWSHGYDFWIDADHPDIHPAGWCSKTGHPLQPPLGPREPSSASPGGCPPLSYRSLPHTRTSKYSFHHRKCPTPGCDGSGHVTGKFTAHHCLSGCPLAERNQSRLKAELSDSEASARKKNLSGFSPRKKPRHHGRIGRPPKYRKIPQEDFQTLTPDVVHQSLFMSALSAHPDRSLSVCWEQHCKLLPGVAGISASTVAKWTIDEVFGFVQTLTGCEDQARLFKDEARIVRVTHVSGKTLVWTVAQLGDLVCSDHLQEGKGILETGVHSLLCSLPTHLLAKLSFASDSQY
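L3MBTL1 50 nM + b-AHA-H3(1-15)K9me1 75 nM, 30 min RT; compound added, 30 min RT; streptavidin donor/Ni-chelate acceptor beads 10 ug/mL each final, 30 min RT dark; AlphaScreen read.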
Large screens that a line does not name were inactive; ! = a repeat was not active. The call rests on the fitted dose curve; in most records, active means well fitted curve in the direction sought with a large enough effect; inconclusive means small, poorly fitted or top-dose-only effect, or another doubt; inactive means no such curve, though single readings can be large; an effect the other way counts as inactive or inconclusive.

COc1ccc(-c2nnc(SC(C)C(=O)O)o2)cc1 (stereo unspecified)	none (no result: Sfp inh, L3MBTL1 inh)
Nc1ncnc2c1nc(Br)n2C1O[C@H]2COP(=O)(O)O[C@@H]2C1O (stereo partly specified)	none (no result: HP1b chromo inh, BAZ2B inh, Sfp inh, JMJD2A Tudor, L3MBTL1 inh)
CCOc1ccc(OCC)c(NC(=O)CCc2nc3cccnc3n2Cc2cccs2)c1	none (no result: Sfp inh, L3MBTL1 inh)
Cc1ccc(C)c(OCCC(=O)NNC(=O)c2cc(C)oc2C)c1	none (no result: Sfp inh)
Cc1cc(N(C)Cc2ccccc2)nc2cc(O)ccc12	none (no result: L3MBTL1 inh)
CC1=NN(C(N)=S)C(=O)C1N=Nc1ccc([N+](=O)[O-])cc1 (stereo unspecified)	HP1b chromo inh inconclusive, G9a inh 79.4µM, JMJD2A Tudor inconclusive (no result: L3MBTL1 inh)
NC(=S)NNc1ccnc2cc(Cl)ccc12	HP1b chromo inh inconclusive, BAZ2B inh 50.1µM, G9a inh 1µM, JMJD2A Tudor 44.7µM
Cc1ccc2nc(SCC(=O)c3c(N)n(C)c(=O)n(C)c3=O)[nH]c2c1	BAZ2B inh inconclusive, G9a inh 0.891µM
CC(=O)c1ccc(NC(=O)C(C)Sc2n[nH]c(-c3cccnc3)n2)cc1 (stereo unspecified)	none (no result: L3MBTL1 inh)
Cc1ccc(OCC(=O)Nc2cccc(C(=O)OCc3cc(=O)n4cc(C)sc4n3)c2)cc1	none (no result: Sfp inh, L3MBTL1 inh)
COc1cccc2c1[C@@H]1CN(CCCCn3c(=O)[nH]c4c(sc5ncc(-c6ccccc6)nc54)c3=O)C[C@@H]1CO2	BAZ2B inh inconclusive, G9a inh 12.6µM, JMJD2A Tudor inconclusive (no result: Sfp inh)
O=C(C=C(C(=O)c1ccccc1)c1ccccc1)c1ccccc1	JMJD2A Tudor inconclusive (no result: BAZ2B inh, Sfp inh, G9a inh, L3MBTL1 inh)
C#CCOCCOCCOCCNc1nc(N2CCN(C(=O)CCCCCCCCCCNC(=O)[C@H]([C@@H](C)CC)n3cc(CCCCN=C(N)N)nn3)CC2)nc(N2CCN(C(=O)CCCCCCCCCCNC(=O)[C@H]([C@@H](C)CC)n3cc(CCCCN=C(N)N)nn3)CC2)n1	BAZ2B inh 50µM (no result: HP1b chromo inh, Sfp inh, JMJD2A Tudor)
CCCC[C@]12Cc3ccccc3C(O1)c1c(c3ccccc3oc1=O)O2	G9a inh inconclusive (no result: HP1b chromo inh, JMJD2A Tudor, L3MBTL1 inh)
Cc1cccc2c1-c1sc(C(=O)NCCCN3CCN(c4ccccc4F)CC3)cc1CO2	none (no result: Sfp inh, L3MBTL1 inh)
COCCNC(=S)Nc1ccc2nc(N3CCCC3)cc(C)c2c1	G9a inh 71µM
O=C1OC(Nc2nc3ccccc3s2)c2ccccc21 (stereo unspecified)	G9a inh 50.1µM
CN(C)c1ccc(/C=C/C(=O)c2ccccc2O)cc1	HP1b chromo inh 12.6µM, G9a inh 8.91µM, JMJD2A Tudor 10µM (no result: BAZ2B inh, L3MBTL1 inh)
c1ccc(N2CC3CCc4ccccc4C3=N2)cc1 (stereo unspecified)	none (no result: G9a inh)
COc1ccc(-n2c(Cc3cccn3C)nnc2SCC(=O)Nc2cccc(OC)c2)cc1	BAZ2B inh inconclusive, G9a inh 50.1µM
CCCC(=O)Nc1cc(C)cn(Cc2c(F)cccc2Cl)c1=O	none (no result: G9a inh)
Cc1ccc(/C([O-])=C(/C(=S)NCc2ccc3c(c2)OCO3)[n+]2ccc(N(C)C)cc2)c(C)c1	BAZ2B inh inconclusive, G9a inh 50µM, JMJD2A Tudor inconclusive (no result: L3MBTL1 inh)
Cc1ccc(CNC(=O)CCCCCn2c(=O)c3sccc3n(CC(=O)C(C)(C)C)c2=O)cc1	none (no result: Sfp inh, L3MBTL1 inh)
Cc1ccc(C)n1C1CCS(=O)(=O)C1 (stereo unspecified)	G9a inh 56.2µM
CCCC[C@@H]1CNCCN1CCc1cccc(F)c1	none (no result: Sfp inh)
COCCCNC(=O)C1CCN(c2nn3cc(-c4ccc(F)cc4)nc3s2)CC1	none (no result: Sfp inh, L3MBTL1 inh)
CCCCSc1nnc2c(n1)[nH]c1ccccc12	BAZ2B inh inconclusive, JMJD2A Tudor 22µM (no result: L3MBTL1 inh)
CCCNC(=S)N1CCC(C(=O)c2ccc(F)cc2)CC1	BAZ2B inh inconclusive
C[C@]12CC[C@@H]3c4ccc(O)cc4CC[C@H]3[C@@H]1CC[C@@H]2O	G9a inh 20µM!
